Screening data: PubChem, National Center for Advancing Translational Sciences (NCATS)
The list is not random: actives were taken first. Their share in the collection is about 4%.
D1 ag – activates the human D1 dopamine receptor | AID 504660 | HEK293 T-REx D1 cells, calcium flux, agonist mode | actives 1% (n = 360,000) | activation, % at 2 µM | P21728
Target sequence (P21728 whole entry, looked up): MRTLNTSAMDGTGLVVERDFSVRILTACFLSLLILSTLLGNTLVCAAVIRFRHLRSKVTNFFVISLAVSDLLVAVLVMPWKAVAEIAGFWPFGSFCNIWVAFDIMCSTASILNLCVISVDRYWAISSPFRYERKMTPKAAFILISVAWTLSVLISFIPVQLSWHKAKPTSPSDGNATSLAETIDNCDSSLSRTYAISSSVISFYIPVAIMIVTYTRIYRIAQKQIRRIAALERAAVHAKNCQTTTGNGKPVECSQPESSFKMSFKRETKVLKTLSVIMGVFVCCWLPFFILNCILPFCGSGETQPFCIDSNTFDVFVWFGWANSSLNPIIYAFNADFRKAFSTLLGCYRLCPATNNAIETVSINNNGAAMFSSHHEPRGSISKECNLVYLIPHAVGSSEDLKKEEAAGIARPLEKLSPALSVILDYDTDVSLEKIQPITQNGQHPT
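Tetracycline-induced HEK293 TREx D1 cells, force-coupled to calcium signalling, were dye-loaded with a no-wash calcium kit. Compound was pin-added after a 10 s baseline. Fluorescence was read kinetically at 1 cycle/s for 180 s, with calcium rises flagged as agonism.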
D1 antagonist – human D1 dopamine receptor antagonism | activity change, negative = inhibition, % at 10 µM | HEK293 TREx D1 cells, calcium flux, dopamine EC80; active compounds read low | actives 3.2% (n = 360,000) | AID 504652 | P21728; in the data active = activity change below about -30%
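HEK293 T-REx cells expressing inducible, force-coupled D1 receptor; no-wash Ca dye, 30–90 min RT. Cmpd → 180 s read at 1 Hz → EC80 DA → 180 s read.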
D1 potentiator – enhances dopamine response at the human D1 receptor | P21728 | HEK293 TREx D1 cells, calcium flux, dopamine EC20 potentiation | potentiation, % at 10 µM | actives 0.036% (n = 360,000) | AID 504651; in the data active = potentiation above about 30%
TRHR ag – agonists of human TRH receptor | AID 493084 | activation, % at 2 µM | actives 0.18% (n = 360,000) | TRHR cells, calcium flux fluo-8, FDSS agonist mode
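Agonist-mode FDSS calcium read (Ex 480/Em 530, 1 s cycles) in 1536-well TRHR cells with fluo-8 dye, after 10-cycle baseline and 23 nL compound addition; TRH at EC20 (10 nM final) added afterwards for the enhancer phase.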
TRHR enhancer – allosterically enhances the human TRH receptor; TRHR cells, fluo-8 calcium fluorescence, EC20 TRH enhancement; actives 0.66% (n = 360,000); P34981; enhancement, % at 2 µM; in the data active = enhancement above about 30%
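TRHR-expressing cells loaded with fluo-8 calcium dye were read kinetically (ex 480/em 530) during compound addition, then stimulated with an EC20 of TRH (10 nM final). Enhancement of the Gq-mediated intracellular calcium response was scored.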
Glioma ERSR ind – ER stress response induction in glioma; U87-MG GRP78 promoter luciferase reporter, 16 h; Potency, µM, usual class: activators; actives 0.02% (n = 420,000); active = well fitted activation curve with a large enough effect; note: series mostly up to about 76 µM; nearly all actives have a fitted effect of over 35% in size
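Stably transfected U87-MG human glioma cells carrying a GRP78-based luminescent sensor were seeded at 1000 cells/well, pin-dosed with compounds and incubated 16 h. Luciferase reagent was then added, and end-point luminescence was read after 10 min at room temperature.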
Hits are given with their value. Cut-off read from the data, not from the text of the source, unless noted: active = activation above about 30%; inactive = the rest.

How did CCc1ccc2ncc(S(=O)(=O)c3ccc(C)c(C)c3)c(N3CCCC3)c2c1 do in these assays?
D1 ag: inactive; D1 antagonist: inactive; D1 potentiator: inactive; TRHR ag: inactive; TRHR enhancer: inactive; Glioma ERSR ind: inactive

How did CC1(C(=O)CSc2nc3ccccc3[nH]2)CCC(=O)O1 (configuration not stated) do in these assays?
D1 ag: inactive; D1 antagonist: inactive; D1 potentiator: inactive; TRHR ag: inactive; TRHR enhancer: inactive; Glioma ERSR ind: inactive

Results for CCC(CO)Nc1ncnc2onc(-c3ccc(F)cc3)c12 (configuration not stated) ?
D1 ag: inactive; D1 antagonist: inactive; D1 potentiator: inactive; TRHR ag: inactive; TRHR enhancer: 40; Glioma ERSR ind: inactive

How did COCCCNC(=O)C1CCN(c2nc3ccc(C)cc3[nH]2)CC1 do in these assays?
D1 ag: inactive; D1 antagonist: -55.5; D1 potentiator: inactive; TRHR ag: inactive; TRHR enhancer: inactive; Glioma ERSR ind: inactive

What do the screens show for `Cc1ccc(NC(=O)COc2ccc(C(=O)c3ccccc3)cc2)c(O)c1`?
D1 ag: inactive; D1 antagonist: -30.4; D1 potentiator: inactive; TRHR ag: inactive; TRHR enhancer: inactive; Glioma ERSR ind: inactive

What do the screens show for `COc1ccc(C(=O)N2CCC3(CC2)CN(C(=O)NC(C)C)C3)cc1`?
Glioma ERSR ind: inactive

What do the screens show for `Cc1ccccc1NC(=O)NCCCN1CCN(c2ccccc2F)CC1`?
D1 ag: inactive; D1 antagonist: -82.0; D1 potentiator: inactive; TRHR ag: inactive; TRHR enhancer: inactive

What do the screens show for `COc1cccc(/C=N/n2c(SC)nnc2-c2ccccc2)c1O`?
D1 ag: 30; D1 antagonist: inactive; D1 potentiator: inactive; TRHR ag: inactive; TRHR enhancer: inactive; Glioma ERSR ind: inactive

How did COc1ccc(N2CCN(C(=O)C(=O)c3c[nH]c4ccccc34)CC2)cc1 do in these assays?
D1 ag: inactive; D1 antagonist: inactive; D1 potentiator: inactive; TRHR ag: inactive; TRHR enhancer: inactive; Glioma ERSR ind: inactive

How did CCN(CC)S(=O)(=O)c1ccc2c(c1)c(=O)c(C(=O)NCc1ccccc1OC)cn2C do in these assays?
D1 ag: inactive; D1 antagonist: inactive; D1 potentiator: inactive; TRHR ag: inactive; TRHR enhancer: inactive; Glioma ERSR ind: inactive

What do the screens show for `Cn1ccc2c(OCC(=O)Nc3ccc([N+](=O)[O-])cc3)cccc2c1=O`?
D1 ag: inactive; D1 antagonist: -37; D1 potentiator: inactive; TRHR ag: inactive; TRHR enhancer: inactive; Glioma ERSR ind: inactive

How did CCn1c(SCC(=O)O)nnc1C1CCCCC1 do in these assays?
D1 ag: inactive; D1 antagonist: inactive; D1 potentiator: inactive; TRHR ag: inactive; TRHR enhancer: inactive; Glioma ERSR ind: inactive

How did CCN(CC)S(=O)(=O)c1ccc2[nH]c(=O)cc(C(=O)NCC3CCCO3)c2c1 (configuration not stated) do in these assays?
D1 ag: inactive; D1 antagonist: inactive; D1 potentiator: inactive; TRHR ag: inactive; TRHR enhancer: inactive; Glioma ERSR ind: inactive

How did Cc1oc(-c2cccc(Cl)c2)nc1CN1CCC(C(=O)NCc2ccco2)CC1 do in these assays?
D1 ag: inactive; D1 antagonist: inactive; D1 potentiator: inactive; TRHR ag: inactive; TRHR enhancer: inactive; Glioma ERSR ind: inactive

What do the screens show for `O=C(c1ccccc1)N(Cc1ccccc1)Cc1ccccc1`?
D1 ag: inactive; D1 antagonist: inactive; D1 potentiator: inactive; TRHR ag: inactive; TRHR enhancer: inactive; Glioma ERSR ind: inactive

What do the screens show for `COc1ccc(NC(=O)CCCN2C(=O)COc3ccc(C)cc32)cc1OC`?
D1 ag: inactive; D1 antagonist: -46; D1 potentiator: inactive; TRHR ag: inactive; TRHR enhancer: inactive

What do the screens show for `COc1ccc(S(=O)(=O)n2cccc2)cc1OC`?
D1 ag: inactive; D1 antagonist: -34.5; D1 potentiator: inactive; TRHR ag: inactive; TRHR enhancer: inactive; Glioma ERSR ind: inactive

Results for COc1ccc(C[C@H]2c3cc(O)c(OC)cc3CC[N+]2(C)[O-])cc1O (some centres not stated) ?
D1 ag: inactive; D1 antagonist: -83; D1 potentiator: inactive; TRHR ag: inactive; TRHR enhancer: inactive; Glioma ERSR ind: inactive

What do the screens show for `CCOC(=O)N1CCC(Nc2c(Nc3ccc(C)c(C)c3)c(=O)c2=O)CC1`?
D1 ag: inactive; D1 antagonist: inactive; D1 potentiator: inactive; TRHR ag: inactive; TRHR enhancer: inactive; Glioma ERSR ind: inactive

What do the screens show for `CCOC(=O)c1c(C)[nH]c(C(=O)CN2C(=O)NC(C)(C)C2=O)c1C`?
D1 ag: inactive; D1 antagonist: inactive; D1 potentiator: inactive; TRHR ag: inactive; TRHR enhancer: inactive; Glioma ERSR ind: inactive
